The source of these data is PubChem BioAssay (NCI).

Among the test systems are NCI-H23 lung; NCI-H226 lung; NCI-H322M lung; HOP-62 NSCLC; NCI-H460 lung; HOP-92 NSCLC; NCI-H522 lung; A549/ATCC NSCLC; 786-0 renal; COLO 205 colon.
Common to all, as to assay: NCI-60 one-dose screen, 48 h (100 = growth as untreated, 0 = no growth, -100 = all killed)
Common to all, as to conditions: 10 µM

About 83,000 compounds went through this panel and 20% of them were active in at least one assay; those are over-represented in the sample as a whole.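 In brief: 96-well plates, 48 h treatment, single concentration, percent growth endpoint.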 A number with no mark means an inactive call. The source made the active and inactive calls. How the source made its calls: active means growth percent below 10; inactive means the rest.

Regarding `CCOc1ccc2c(c1)CC[C@@H]1[C@@H]2CC[C@]2(C)[C@@H](O)[C@@H](O)C[C@@H]12`, the growth is 106% in the assay with NCI-H23 lung; 85.7% in the assay with NCI-H226 lung; 91.4% with NCI-H322M lung; 114% in the assay on HOP-62 NSCLC; 100% with NCI-H460 lung; 122% with HOP-92 NSCLC. For the same compound, the growth was 119% in the assay with NCI-H522 lung, 80.3% with A549/ATCC NSCLC, 101% with 786-0 renal and 112% in the assay on COLO 205 colon.
For `Cc1ccc(NS(=O)(=O)c2ccccc2)c(NS(=O)(=O)c2ccccc2)c1`, the growth was 87.1% with NCI-H23 lung; 105% in the assay with NCI-H226 lung; 109% in the assay on NCI-H322M lung; 86.5% with HOP-62 NSCLC; 102% with NCI-H460 lung; 93.5% in the assay with HOP-92 NSCLC. Besides, the growth with NCI-H522 lung was 102%; with A549/ATCC NSCLC, 103%; in the assay on 786-0 renal it was 108%; in the assay with COLO 205 colon, 97.5%.
`COc1ccc(N2CCN(c3nc(-c4ccccc4)c(C#N)c(=O)[nH]3)CC2)cc1`: the growth in the assay with NCI-H23 lung is 98.7%; in the assay with NCI-H226 lung, 107%; with NCI-H322M lung, 94.6%; in the assay on HOP-62 NSCLC, 91.8%; with NCI-H460 lung, 103%; in the assay with HOP-92 NSCLC, 92.4%. The growth is 92.7% in the assay on NCI-H522 lung, 104% with A549/ATCC NSCLC, 103% in the assay with 786-0 renal and 102% in the assay with COLO 205 colon.
Take `CCOC(=O)c1c(C)n(-c2ccc(Cl)cc2)c2ccc(OC(=O)/C=C/c3ccccc3)cc12`: the growth was 93.3% in the assay with NCI-H23 lung; 95.1% in the assay on NCI-H226 lung; 94.8% with NCI-H322M lung; 95% in the assay with HOP-62 NSCLC; 99.1% with NCI-H460 lung; 58% with HOP-92 NSCLC. For the same compound, the growth with NCI-H522 lung was 82.3%; with A549/ATCC NSCLC it was 67.7%; with 786-0 renal, 94.3%; in the assay on COLO 205 colon, 93.1%.
On to `Cc1ccc(-n2nnc3c(sc4ccccc43)c2=O)cc1`, for which the growth with NCI-H23 lung is 70.3%; in the assay on NCI-H226 lung it was 46.9%; with NCI-H322M lung, 38.8%; in the assay with HOP-62 NSCLC, 31.6%; with NCI-H460 lung, 18.3%; in the assay on HOP-92 NSCLC, 6.27% (active). Further, the growth with NCI-H522 lung was 58.6%; with A549/ATCC NSCLC it was 35.3%; with 786-0 renal, 24.4%; in the assay with COLO 205 colon, 44%.
`O=C(/C=C/c1ccc(Cl)cc1)c1ccc(Br)cc1`: the growth in the assay on NCI-H23 lung was 94.6%; in the assay with NCI-H226 lung, 108%; in the assay on NCI-H322M lung it was 91.2%; in the assay with HOP-62 NSCLC it was 97.2%; in the assay on NCI-H460 lung it was 109%; with HOP-92 NSCLC it was 111%. For the same compound, the growth is 82.6% in the assay on NCI-H522 lung, 102% with A549/ATCC NSCLC, 81.1% in the assay on 786-0 renal and 110% with COLO 205 colon.
For the compound `C=C1C(=O)O[C@H]2[C@H]1CC/C(COC(=O)OCCCCCOC(=O)OC/C1=C/CC[C@@]3(C)O[C@H]3[C@H]3OC(=O)C(=C)[C@@H]3CC1)=C\CC[C@@]1(C)O[C@@H]21`, the growth in the assay with NCI-H23 lung is -37.5% (active); in the assay on NCI-H226 lung, -33% (active); in the assay with NCI-H322M lung it was 50.9%; in the assay on HOP-62 NSCLC it was 9.65% (active); in the assay with NCI-H460 lung, -19.9% (active); in the assay with HOP-92 NSCLC it was -49.6% (active). For the same compound, the growth is -66.2% (active) in the assay on NCI-H522 lung, 44.3% with A549/ATCC NSCLC, -63.8% (active) in the assay on 786-0 renal and -85% (active) in the assay on COLO 205 colon.
Take `Cc1nn2c(/C=C3/C(=O)Nc4ccc(Cl)cc43)c(-c3ccccc3)nc2s1`: the growth in the assay on NCI-H23 lung is 51.4%; with NCI-H226 lung, 33.4%; with NCI-H322M lung, 12.7%; with HOP-62 NSCLC, -19.8% (active); with NCI-H460 lung, 25.7%; in the assay on HOP-92 NSCLC, -5.92% (active). Further, the growth in the assay on NCI-H522 lung was 43.6%; with A549/ATCC NSCLC, 24.2%; in the assay with 786-0 renal it was 41.2%; with COLO 205 colon it was 49.7%.
Take `C[C@@H]1N=C(c2ccc(Br)cc2)Nc2nc3ccccn3c2C1=O`: the growth was 53.7% in the assay on NCI-H23 lung; 68.3% in the assay on NCI-H226 lung; 74% with NCI-H322M lung; 55.8% with HOP-62 NSCLC; 32.5% in the assay on NCI-H460 lung; 59.5% with HOP-92 NSCLC. The growth was 34.8% in the assay on NCI-H522 lung, 54.7% with A549/ATCC NSCLC, 83.1% in the assay on 786-0 renal and 26.3% with COLO 205 colon.
On to `C=CCOc1ccc2c(c1)CC=C1[C@@H]2CC[C@]2(C)C(=O)/C(=N/O)C[C@@H]12`, for which the growth was 95.1% with NCI-H23 lung; 96.1% in the assay on NCI-H226 lung; 81.2% with NCI-H322M lung; 103% with HOP-62 NSCLC; 60.3% in the assay on NCI-H460 lung; 101% with HOP-92 NSCLC. For the same compound, the growth was 80.7% in the assay with NCI-H522 lung, 84.3% in the assay with A549/ATCC NSCLC, 79.2% in the assay on 786-0 renal and 91.3% in the assay with COLO 205 colon.
Consider `Cc1cn(C(=O)/C(Cl)=C(/Cl)C(=O)O)c2ccccc12`, for which the growth in the assay with NCI-H23 lung is 96.7%; in the assay with NCI-H226 lung, 97.6%; in the assay on NCI-H322M lung, 128%; in the assay with HOP-62 NSCLC it was 88%; with NCI-H460 lung it was 114%; in the assay with HOP-92 NSCLC, 80.4%. The growth in the assay with NCI-H522 lung is 110%; in the assay on A549/ATCC NSCLC it was 111%; in the assay on 786-0 renal, 116%; with COLO 205 colon, 91.7%.
On to `COc1ccc(-c2nc(NC(=O)CS(=O)(=O)c3ccc(F)cc3)sc2C)cc1`, for which the growth in the assay with NCI-H23 lung was 37%; in the assay with NCI-H226 lung, 93.9%; in the assay on NCI-H322M lung it was 69.5%; in the assay with HOP-62 NSCLC it was 65.3%; in the assay on NCI-H460 lung it was 59.2%; in the assay on HOP-92 NSCLC, 37%. The growth is 49% in the assay with NCI-H522 lung, 54.2% in the assay on A549/ATCC NSCLC, 60.9% in the assay with 786-0 renal and 88.8% in the assay on COLO 205 colon.
Consider `CN(C)c1ccc2c(c1)OC(N)=C(C#N)C2c1ccc2c(c1)CCO2` (stereo not given), for which the growth with NCI-H23 lung was 35.5%; in the assay on NCI-H226 lung it was 48.9%; in the assay with NCI-H322M lung, 51.4%; with HOP-62 NSCLC, 36.3%; with NCI-H460 lung it was 9.76% (active); in the assay on HOP-92 NSCLC it was 58.8%. The growth in the assay on NCI-H522 lung was -6.52% (active); in the assay with A549/ATCC NSCLC, 21.9%; with 786-0 renal, 34.8%; in the assay on COLO 205 colon it was -26% (active).
